Values joined by “and” are separate entries in the source; they are usually repeats but may differ in a detail not shown here. Equal entries are not always repeated. About 290 (0.85%) of roughly 34,000 compounds showed an effect of 50% or more. Only a selection was taken, and strong results are over-represented in it overall.
Test system: Plasmodium falciparum
Test: Plasmodium falciparum sporozoite viability assay
Assay type: functional, organism-based
Parameters: scale not given: in the data most compounds retested in dose-response had high values

Compound	Percent Effect (10 mM as filed; unlikely as a test dose)	Percent Effect [%]
c1ccc2nc(N3CCOC(Cn4cccn4)C3)cnc2c1 (stereo not given)		7.131
Cc1cc(C(=O)O)cc(S(=O)(=O)Nc2ccc3c(c2)OCCO3)c1C	24.31% and 12.71% and 29.08%	
COc1cccc(-n2nnc(C(=O)N3CCN(C(C)=O)CC3)c2C)c1		6.024
COc1cccc(-c2cc(C3CCCNC3)ccn2)c1 (stereo not given)		10.99
O=C(Nc1cccnc1)C1Cc2nc(-c3ccsc3)sc2N1CC1CC1.O=C(O)C(F)(F)F (stereo not given)	89.12% and 90.39% and 85.39%	
Cl.Cl.NCC(=O)N1CCCC(c2ccnc(Nc3cnccn3)n2)C1 (stereo not given)		10.19
Cc1cnn(CC2CN(CC(=O)Nc3ccnn3C(C)C)CCO2)c1 (stereo not given)		2.692
Cc1cc(C(=O)N[C@@H]2CCC[C@@H](N3CCOCC3)[C@@H]2O)no1		7.233
COC(=O)Nc1ccc(CNc2cncc(-n3cccn3)n2)cc1		-0.1023
CCn1cc(C(=O)N2CCOC(c3nc(-c4cccs4)no3)C2)cn1 (stereo not given)	66.92% and 76% and 54.9%	
CCc1ncnc2c1CCN(S(=O)(=O)c1ccccc1)CC2		11.48
Cc1cc2nc(SCC(=O)N3CCCCC3)n(C)c(=O)c2[nH]1		16.8
Cc1cc(C(=O)N2CCCC(n3cncn3)C2)no1 (stereo not given)		2.312
CN1CCN(Cc2cn3c(n2)CN(Cc2ccc(F)cc2)CC3)CC1.O=C(O)C(F)(F)F.O=C(O)C(F)(F)F.O=C(O)C(F)(F)F		11.14
Cc1cc(CN(C)C(=O)c2ccc(OC(C)C)nc2)no1		6.375
CC(=O)N1CCc2ncc(CNC(=O)C3CCC3)n2CC1		-7.632
Cc1cnn(CC2CCCCN2Cc2nc(C)c3ccccc3n2)c1 (stereo not given)	35.56% and 21.88% and 27.76%	
O=C(c1cccnc1)N1Cc2ccccc2OCC1Cn1ccnc1 (stereo not given)		-1.384
Cc1[nH]/c(=N\C(=O)c2csc(NCC(C)C)n2)sc1C	72.35% and 45.27% and 35.24%	
CNS(=O)(=O)Cc1cccc(CNC(=O)Nc2cn[nH]c2)c1		3.105

Compound	Percent Effect (10 mM as filed; unlikely as a test dose)	Percent Effect [%]
CCCN(C(=O)c1ccncc1)c1nc2c(s1)CCc1c-2cnn1C		11.45
O=C(C1CCOC1)N1C[C@H]2CN(Cc3cccc(F)c3)C(=O)[C@H]2C1 (stereo not given in full)		12.32
CN1CCN(Cc2ccc(-c3ccc(-c4ccn[nH]4)cc3)nc2)CC1	56.12% and 32.6%	
COCCN(C(=O)c1ccccn1)c1nc2c(s1)CCc1c-2cnn1C	80.83% and 57.64% and 71.31%	
Cc1cccc(CN2C[C@@H]3CN(C(=O)C4CC=CC4)C[C@@H]3C2=O)n1		-3.24
CCn1c(C)cc(C(=O)N2CCc3nnc(N)cc3C2)c1C	-3.903% and -4.783% and -13.87%	
COCCOc1ncccc1NCc1nc2ccccc2n1C	12.39% and -0.3581% and 11.74%	
CCc1nc(CN2CCCN(Cc3cnn(C)c3)CC2)no1		-9.563
CC(NCC(=O)NCC(=O)Nc1ccc(F)cc1)c1cccs1 (stereo not given)		0.1791
CNc1ccc(C2CN(c3cc(C)nc(N)n3)CCO2)nc1 (stereo not given)		20.28
COc1cccc(Nc2nc(N3CCCC3)nc3c2CNCC3)c1.Cl		4.348
O[C@H]1CN(CCOc2ccc(F)cc2)CC[C@@]12CCCO2	66.45% and 84.39% and 80.81%	
Cc1cnn(CC2CN(Cc3nc4ccccc4o3)CCO2)c1 (stereo not given)		-0.5102
O=S(=O)(C1CC1)N1CCC2(COCc3cnc(-c4cccnc4)nc32)C1 (stereo not given)		9.968
NC(=O)C1CN(c2ccc3cc(Br)ccc3n2)CCO1 (stereo not given)	80.55% and 85.86%	
CN1CCC(CCc2ccnc(NC(=O)c3ccccn3)c2)CC1	67.18% and 85.05% and 49.69%	
Cl.OC1(c2ccc(F)cc2)CCN(Cc2ccccc2N2CCCC2)CC1		10.2
Cc1nn(CC(C)C)c(N(C)C)c1CNCc1cccnc1N(C)C		0
NC(=O)c1ccc(NC(=O)Cn2cc(I)cn2)cc1	84.67% and 86.35% and 89.46%	
CSc1nnc(CNC(=O)Nc2ccccc2F)n1C		-0.259

Compound	Percent Effect (10 mM as filed; unlikely as a test dose)	Percent Effect [%]
CC/N=c1\nc(NCC)nc2n1C(O)(Nc1cccc(C)c1C)CS2 (stereo not given)	-13.62% and 2.28%	
Cn1ccnc1CN1CCN(Cc2noc(C3CC3)n2)CC1		10.42
CN(C)CCN1Cc2ncn(C)c2C(COCC(=O)N(C)C)C1 (stereo not given)		10.44
c1ccc(-c2noc(CN3CCc4cncnc4C3)n2)nc1	68.57% and 81.28% and 66.45%	
Cc1nc2cc(-c3nccn3C)nn2c(N2CCCC2)c1C		12.19
O=C(c1cnccn1)N1CCN(Cc2csc(-c3ccccc3)n2)CC1		9.607
O=C(Cn1cnc2cc3c(cc21)OCCCO3)NC1CCCC1	34.04% and 26.95% and 25.51%	
Cn1cc(CN2CCC3(CC2)CC(Nc2nccs2)CO3)cn1.O=C(O)C(F)(F)F (stereo not given)		18.81
c1ccc(-c2nc(CN3CCOC(Cn4cncn4)C3)cs2)cc1 (stereo not given)	57.17% and 32.5% and 36.71%	
CCC(=O)N1CCC(c2ncc(C(=O)Nc3ccccc3)c(C)n2)C1 (stereo not given)		8.085
COCC(=O)N1CC[C@@H]2O[C@H](COCc3ccncc3)CC[C@@H]21.O=C(O)C(F)(F)F		-3.886
c1cc2c(cc1CN(Cc1nc(C3CC3)no1)C1CCCC1)OCO2	12.71% and 9.481% and -1.226%	
CCn1cc(CN2CCCN(C(=O)c3ccccc3OC)CC2)cn1		5.544
Cc1nccn1CCCC(=O)N1CCCC(c2noc(C(C)C)n2)C1 (stereo not given)		1.926
NC(=O)CN1CCCC(c2ccnc(Nc3ncccn3)c2)C1 (stereo not given)	24.34% and 12.28% and 9.246%	
O=C(CO)N1CCC(CCc2ccnc(Nc3cnccn3)c2)CC1		-3.121
c1ccc(-c2nnc(N3CCCC4(CCOC4)C3)s2)cc1 (stereo not given)	67.59% and 93.8% and 88.49%	
COCCc1noc(CN2CCCC2Cn2nc(C)nc2C)n1 (stereo not given)		16.37
Cc1nn2c(N3CCC(O)CC3)cc(-c3ccccc3)nc2c1C		-9.448
CC1=N[C@@]2(CC[C@@H]3CN(Cc4ccccc4)C[C@@H]32)C(=O)N1CC1CC1.O=C(O)C(F)(F)F		2.527

— ChEMBL document CHEMBL3988442, “University of Dundee, Small-Polar-MMV Screening Library” (2021)
